Screening results (PubChem BioAssay)
GLD-1 RNA inh: GLD-1-TGE RNA interaction inhibition (C. elegans); actives 0.44% (n = 320,000); purified GLD-1 + fluorescein TGE RNA, fluorescence polarization; inhibition, % at 5.96 µM; AID 2280;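 active = percent inhibition above a per-plate cutoff, the plate mean of test compounds plus 3 SD, cut at about 30% in these data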;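 note: 0% = DMSO wells with GLD-1 and probe and 100% = wells lacking GLD-1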
E coli Lon inh: inhibitors of E. coli Lon protease; inhibition, % at 7.94 µM; P0A9M0; actives 0.42% (n = 360,000); purified E. coli Lon protease, fluorescence polarization; in the data active = inhibition above about 13%, passing the limit was not always enough;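 note: 0% = enzyme with probe and DMSO and 100% = no enzyme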
LANA DNA inh: KSHV C-LANA DNA binding inhibition | actives 0.078% (n = 340,000) | MBP-C-LANA/FAM-LBS DNA binding, fluorescence polarization | inhibition, % at 9 µM | AID 504423;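 active = highest replicate inhibition at or above 60% at 9 µM, even if other replicates fall short; inactive = all replicates below 60% inhibition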;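 note: 0% = neutral control wells and 100% = 4 µM acridine orange control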
Keap1 Nrf2 FP: inhibitors of human Keap1-Nrf2 protein-protein interaction | Q14145 | Keap1 Kelch-Nrf2 peptide fluorescence polarization, 1536-well | inhibition, % at 9.4 µM | actives 0.15% (n = 340,000) | AID 504523; in the data active = inhibition above about 12%; inconclusive = no clear call, values can overlap the other calls; inactive = below about 7.3%;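 note: human Keap1 Kelch domain with fluorescein labeled Nrf2 9mer peptide probe; 0% = neutral control wells and 100% = peptide positive control; higher means more block of Keap1 binding to Nrf2 peptide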
BCLXL inh: inhibitors of human Bcl-xL; actives 0.7% (n = 320,000); inhibition, % at 10.9 µM; Q07817; GST-Bcl-xL / FITC-Bim BH3 peptide fluorescence polarization;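 active = inhibition above the mean of all tested compounds plus 3 SD, cutoff set per campaign, cut at about 30% in these data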;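 note: 0% = DMSO wells and 100% = unlabeled Bim-BH3 peptide competitor; inhibitors lower millipolarization by displacing the labeled peptide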
Target sequence (Q07817 whole entry, looked up): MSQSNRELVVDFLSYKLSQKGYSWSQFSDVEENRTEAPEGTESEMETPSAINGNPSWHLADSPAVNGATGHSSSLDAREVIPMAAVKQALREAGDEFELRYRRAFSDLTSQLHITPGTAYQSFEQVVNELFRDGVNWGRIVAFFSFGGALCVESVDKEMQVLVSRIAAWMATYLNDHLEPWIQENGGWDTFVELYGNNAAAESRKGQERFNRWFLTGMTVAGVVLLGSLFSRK
MEX-5 binding: C. elegans MEX-5 TCR-2 RNA binding activity; activity score (negative = inhibition of binding), % at 10 µM; MEX-5/FITC-TCR2 RNA binding, fluorescence polarization; active compounds read low; actives 0.38% (n = 300,000); Q9XUB2;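 active = inhibition past about -25% in most replicates, and total fluorescence under double the plate's negative control median, limit read from the data; inconclusive = replicates evenly split on the limit, or fluorescence at least double controls; inactive = too little inhibition in most replicates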;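 note: 0% = DMSO and -100% = 5 µM competing unlabeled TCR2 RNA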
Target sequence (Q9XUB2 whole entry, looked up): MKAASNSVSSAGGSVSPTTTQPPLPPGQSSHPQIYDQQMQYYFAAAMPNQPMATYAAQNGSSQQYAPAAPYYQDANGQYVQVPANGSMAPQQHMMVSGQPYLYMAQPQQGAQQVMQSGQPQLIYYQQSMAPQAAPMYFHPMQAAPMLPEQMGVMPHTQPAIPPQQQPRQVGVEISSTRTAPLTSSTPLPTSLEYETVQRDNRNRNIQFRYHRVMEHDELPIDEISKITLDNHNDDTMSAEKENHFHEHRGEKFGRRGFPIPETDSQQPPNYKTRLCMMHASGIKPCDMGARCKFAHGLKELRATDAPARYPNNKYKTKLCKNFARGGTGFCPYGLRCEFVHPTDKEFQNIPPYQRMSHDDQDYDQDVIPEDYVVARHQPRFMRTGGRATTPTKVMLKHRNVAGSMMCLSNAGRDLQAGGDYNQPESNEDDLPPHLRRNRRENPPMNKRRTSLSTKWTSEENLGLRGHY
Keap1 TSA: Keap1 (human) Kelch domain binding; shares compounds with Keap1 Nrf2 FP; Keap1 Kelch thermal shift, delta Tm; active compounds read high; max delta Tm, degrees C; actives 8% (n = 400); in the data active = max delta Tm above about 0.48 degrees C
Sypro dye melt: shifts Sypro Orange melt without protein, a false positive; 140 tested, under 10 active; delta Tm, degrees C (concentration not given with the values); shares compounds with Keap1 Nrf2 FP; AID 651858; Sypro Orange dye-only thermal melt, no protein, delta Tm; top dose 26 µM;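 active = at highest dose tested, delta Tm positive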
* = called active by the depositor; ? = inconclusive; / = no result shown; ! = not confirmed by another sample. Compounds with a hit are over-represented: about 1.2% of the library has one in this group of screens.

SMILES | GLD-1 RNA inh | E coli Lon inh | LANA DNA inh | Keap1 Nrf2 FP | BCLXL inh | MEX-5 binding | Keap1 TSA | others
CCCN1C(=O)/C(=C/C=C2\N(CC)c3ccccc3C2(C)C)SC1=S | 25 | -158 | -1 | -46 | -49 | 3 | /
COC(=O)C1=COC(C)C2CN3CCc4c([nH]c5ccccc45)C3CC12 (stereo not given) | 48* | 3 | 45 | 15* | 89* | -18 | 0.01
O=C(O)c1cccc(-n2cccc2/C=C2/NC(=O)N(c3ccc(Cl)cc3)C2=O)c1 | / | -12 | 110* | 19* | / | / | 0.46
COc1ccc(NC(=O)Cc2ccsc2)cc1S(=O)(=O)N1CCOCC1 | 6 | 1 | 27 | 46* | 4 | / | -0.13
COc1ccc(/C=C(\C#N)C(=O)OCC(=O)NCc2ccccc2)cc1 | 1 | -6 | -1 | 3 | 4 | 4 | /
O=C(NCc1ccc2c(c1)OCO2)c1cc2ccccc2o1 | 4 | 2 | -4 | -2 | 4 | 0 | /
O=C(c1ccc(NS(=O)(=O)c2ccc3[nH]c(=O)[nH]c3c2)cc1)N1CCN(c2ccccc2O)CC1 | 2 | 7 | 0 | 4 | 4 | 1 | /
COc1ccc(C2N3CC4(C)CN2CC(C)(C3)C4O)cc1 (stereo not given) | 1 | -4 | 2 | 20* | 2 | -1 | -0.16
Cc1[nH]nc2c1C(CC(C)C)C(C#N)=C(N)O2 (stereo not given) | 5 | 4 | 28 | 46* | 2 | 0 | -0.17 | Sypro dye melt=-33
O=C(OCN1C(=O)c2ccccc2C1=O)C1CCCCC1 | -6 | 2 | 0 | 1 | 9 | 2 | /
CCOc1ccc(NC(=O)c2cccc(-n3cccc3)c2)cc1S(=O)(=O)N1CCOCC1 | 12 | 0 | 2 | -12 | 0 | / | /
C/C(NCCc1ccc(O)cc1)=C1/CCOC1=O | / | -4 | / | / | / | / | /
CC1=C(C(=O)Nc2ccccc2C(=O)NCCCOC(C)C)SCCO1 | 0 | -8 | -1 | 0 | 2 | -1 | /
COc1ccc(-c2cc(NC=O)c3ncc(-c4cnn(C)c4)n3c2)cc1 | / | -47 | / | / | / | / | /
Cc1ccc2cc(CN(CCCO)S(=O)(=O)c3cccc4nsnc34)c(=O)[nH]c2c1C | -4 | -6 | -2 | 14* | 0 | -1 | -0.15 | Sypro dye melt=-34
O=C(C1=NN(c2ccccc2)C2C(=O)N(c3ccccc3)C(=O)C12)c1ccccc1 (stereo not given) | -10 | -31 | 14 | 54* | 11 | -37* | -0.11 | Sypro dye melt=-5.2
Cc1ccc(CNC(=O)CCS(=O)(=O)c2ccc3c(c2)CC(C)N3C(=O)C2CC2)cc1 (stereo not given) | 5 | 9 | 0 | -4 | 3 | 0 | /
CCOC(=O)C1Cc2cc3c(cc2C1=O)CC(C(=O)OCC)C3=O (stereo not given) | / | / | / | / | / | -1 | /
COc1ccccc1Cn1c(=S)[nH]c2ccccc2c1=O | -1 | 7 | -2 | 99* | -1 | -2 | 0.01
CCOc1ccc(NC(=O)CN(C)C(=O)c2c(-c3c(F)cccc3Cl)noc2C)cc1OCC | 4 | 8 | -1 | -3 | 2 | 0 | /
CCOc1cc(OCC)cc(C(=O)N2CCC[C@H]2C(=O)N2CCC[C@H]2C(=O)N[C@@H](C)c2ccccc2)c1 | / | 5 | / | / | / | / | /
COc1ccc(C(C)=NNc2ccc([N+](=O)[O-])cc2S(=O)(=O)Nc2ccccc2C(=O)O)c(OC)c1 | 1 | -9 | 14 | 32* | / | / | 3.3* | Sypro dye melt=-21
Cc1ccc(C)c(N(CC(=O)N2CCCC2)S(C)(=O)=O)c1 | -2 | -1 | 0 | -8 | -6 | 5 | /
CC(C)C[C@@H](CN)NC(=O)c1nc[nH]c1C(=O)N[C@@H](C)C(=O)CNC[C@H](C)NC(=O)c1nc[nH]c1C(=O)N[C@@H](CC(=O)O)C(=O)O | / | 8 | 0 | -3 | / | / | /
COc1ccc(/C=C/c2nc(-c3ccccc3O)n[nH]2)cc1OC | 9 | 3 | 0 | -2 | 7 | / | /
SMILES | GLD-1 RNA inh | E coli Lon inh | LANA DNA inh | Keap1 Nrf2 FP | BCLXL inh | MEX-5 binding | Keap1 TSA | others
Cc1cc(NC(=O)CSc2nnc(-c3ccncc3)n2C)n(-c2ccccc2)n1 | 5 | -6 | 12 | 15* | 5 | 0 | -0.15 | Sypro dye melt=-22
CCn1c(SCC(=O)NC2CC2)nnc1-c1ccc(C)cc1 | 4 | 3 | 0 | -1 | -1 | 2 | /
Cc1ccc(S(=O)(=O)N2CCCCC2)cc1NC(=O)c1ccccc1Cl | -2 | 8 | 23 | 31* | / | / | -0.18
C/C(=N/OC(=O)c1ccc(C)cc1)c1cccs1 | -7 | 2 | 0 | 0 | 6 | -2 | /
CCC(C)(C)n1nnnc1C(c1cc2ccc(OC)cc2[nH]c1=O)N1CCc2ccccc2C1 (stereo not given) | 7 | -5 | 35 | 9.6* | 8 | 3 | -0.13 | Sypro dye melt=-24
Oc1[nH]c2ccccc2c1N=Nc1ccccc1 | 70* | 0 | 3 | 20* | 41* | -42* | -0.03
CC(C)C1OC2(C)OC(=N)C1(C#N)C(C#N)(C#N)C2c1ccccc1 (stereo not given) | 79* | 26 | 94* | 21* | 80* | -6 | -0.06 | Sypro dye melt=-31
Cc1ccc(C(=O)NNC(=O)c2csc(N3CCOCC3)n2)o1 | 0 | -15 | 0 | 4 | 2 | 0 | /
CCCCOc1ccc(C2OC34CCCCC3C(C#N)(C#N)C2(C#N)C(=N)O4)cc1 (stereo not given) | 92* | 27 | 60* | 27* | 137* | / | 0.03 | Sypro dye melt=-27
CCc1ccc(CNC(=O)C2CCN(S(=O)(=O)N3CCCCC3)CC2)cc1 | / | 8 | / | / | / | / | /
Cc1ccccc1NC(=O)c1sc(NC(=O)C2CC2)nc1C | 17 | -8 | 12 | 28* | 1 | -2 | 0.01
COc1cc(C(=O)NC2CC2)cc(OC)c1OC | / | -7 | / | / | / | / | /
CCN(CC)CCNC(=O)C1(O)c2cc(Br)ccc2NC(=O)N1c1ccccc1 (stereo not given) | 1 | 6 | 0 | -5 | 2 | -1 | /
Cn1nc(C(=O)NNC(=O)Cc2ccc(S(=O)(=O)N3CCOCC3)s2)c2ccccc2c1=O | / | -16 | 20 | 32* | / | / | -0.18 | Sypro dye melt=-28
CCc1nc2ccc(C(=O)NCCc3ccccn3)cn2c1N(CCC(C)C)CCN(C)C | / | 6 | / | / | / | / | /
Cc1ccc(S(=O)(=O)Nc2cc(C(C(=O)OC(C)C)C(=O)C(F)(F)F)c(O)c3ccccc23)c(C)c1 (stereo not given) | 17 | 8 | -2 | 51* | 8 | -2 | 10*
C[C@@H]1O[C@@H](O[C@@H]2[C@@H](O)[C@H](OCCc3ccc(O)c(O)c3)O[C@H](CO)[C@H]2OC(=O)/C=C/c2ccc(O)c(O)c2)[C@H](O)[C@H](O)[C@H]1O | -1 | 1 | 5 | -7 | / | / | /
COc1cc2c3nnc(-c4ccc(F)cc4)c-3cn(Cc3ccccc3)c2cc1OC | -2 | -5 | 2 | 16* | 82* | ? | -0.16 | Sypro dye melt=-26
COc1cc(C2C(C#N)=C(N)N(c3sc4c(c3C#N)CCCC4)C3=C2C(=O)CC(C)(C)C3)cc(OC)c1OC (stereo not given) | -1 | -9 | 1 | -10 | 8 | 1 | /
